Screening data as filed in PubChem BioAssay.
mHTT-CaM PPI inh – mHTT-calmodulin interaction abrogation. P42858. AlphaScreen His-mHTT/GST-CaM binding, luminescence. inhibition, % at 15 µM. 190,000 compounds, 3.6% hits. AID 1671202;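 also: 0% = both proteins with DMSO and 100% = one protein alone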
Pf apPOL inh – Pf-apPOL DNA polymerase inhibition; Recombinant Pf-apPOL, molecular beacon fluorescence, 1.5 h; 210,000 compounds, 0.25% hits; inhibition, % at 10 µM
Active calls of the source: *; i = inactive; / = no result given; ! = repeats disagree. Rows were chosen to be rich in hits. Some 3.6% of all compounds tested hit in one or more screens of this group. Rule as the data show it: active = inhibition above about 50%; inactive = the rest.

SMILES	mHTT-CaM PPI inh	Pf apPOL inh
COc1ccc(Cl)cc1C1=N/C(=C/c2cccc(Br)c2)C(=O)O1	5.0	2.2
CCOc1ccc(NC2=C(N3CCCCC3)C(=O)c3ccccc3C2=O)cc1	95.8*	7.7
N#C/C(=C\c1ccccc1[N+](=O)[O-])c1nc(-c2ccc3c(c2)OCO3)cs1	8.7	-2.8
Cc1ccc(-c2noc(C3CCCN3S(=O)(=O)c3ccc(Cl)cc3C)n2)cc1 (stereo not drawn)	4.0	-0.3
COc1ccc(NC(=O)Nc2ccc(C)cc2)cc1	1.6	-0.4
COc1cc(NC(=O)N2c3ccccc3Sc3ccccc32)cc(OC)c1	1.4	-7.5
Cc1ccc(N=C2C(=O)N(CN3CCOCC3)c3ccccc32)cc1C	58.0*	6.6
COc1ccc(Nc2nc(Nc3ccc(O)cc3)nc(C)c2[N+](=O)[O-])cc1	78.0*	-4.1
O=C(NCc1ccncc1)C(=O)Nc1ccc(Cl)c(Cl)c1	5.0	-2.9
Cc1ccc(C)n1-c1ccc(Cl)c(O)c1	96.4*	-1.1
O=C(O)CC(C(=O)O)c1c[nH]c2ccccc12 (stereo not drawn)	2.5	-11.3
Cc1cccc(NC(=O)N2CCCC(C)(C(=O)NCc3ccc(F)cc3)C2)c1 (stereo not drawn)	-8.9	0.1
O=C(CCn1c(N2CCCCC2)nc2ccccc2c1=O)Nc1ccc(F)cc1	-15.9	0.4
Cc1ccc(C(=O)N2CCC(C)CC2)c(C2CCN(C(=O)C3CC3)CC2)n1	-1.5	-3.0
COc1ccc(-c2nc3ccc(C)cn3c2NC(=O)C2CCCCC2)cc1OC	36.3	3.3
CC1CCN(C(=O)C2c3ccccc3CCN2CC(=O)Nc2ccc(Cl)cc2F)CC1 (stereo not drawn)	67.8*	-3.3
COc1cccc(N2COc3cc(C)c(Cl)c(C)c3C2)c1	98.0*	-3.6
Cc1ccccc1NCC(O)Cn1c(C)c(C)c2ccccc21 (stereo not drawn)	96.0*	1.4
O=C(O)c1[nH]c2ccc(Cl)cc2c1CC(=O)N1CCN(c2cccc(Cl)c2)CC1	63.0*	-3.6
O=C(CC1(O)C(=O)N(Cc2ccc(Cl)cc2)c2ccccc21)c1cccc([N+](=O)[O-])c1 (stereo not drawn)	92.9*	-1.7
Cn1c(SC/C=C/c2ccccc2)nnc1-c1ccccc1	-5.5	-1.6
O=C(c1c[nH]c2ccccc12)N1CCC2(CC1)NC(=O)N(Cc1ccccc1)C2=O	62.1*	1.9
CN1CCN(C(=O)c2csc(N3CCN(c4ccccc4F)CC3)n2)CC1	27.3	-3.4
Cc1noc(-c2nn(C)c3c2CN(S(=O)(=O)c2cccc(Cl)c2)CC3)n1	14.3	0.1
COc1ccc(-c2nc3cccnc3n2C2CCN(C(=O)c3ccc(Cl)s3)C2)cc1 (stereo not drawn)	70.3*	-2.9
SMILES	mHTT-CaM PPI inh	Pf apPOL inh
CCN1C(=O)Cc2cc(C(=O)N3CCN(c4cc(C)ccc4C)CC3)ccc21	43.2	-1.8
Cc1cc(OCc2nc(C(=O)NC3CC3)cs2)ccc1Cl	45.4	-1.6
O=C(Nc1c2cnn(-c3ccccc3)c2nc(=O)n1-c1ccccc1)c1cccc([N+](=O)[O-])c1	8.0	-0.3
CCOc1cc(/C=c2\sc3n(c2=O)CCN=3)ccc1O	8.0	3.0
CCOc1cccc2c1OC(c1ccc(OC)c(OC)c1)N1N=C(c3ccc(C)o3)CC21 (stereo not drawn)	63.0*	-15.6
Cc1[nH]c2ccccc2c1-c1csc(-c2cccnc2)n1	33.0	-0.4
CCOC(=O)N1CCc2nc(NC(=O)c3nc4ccccc4s3)sc2C1	35.5	0.4
CCc1ccc(-n2c(SCC(=O)Nc3ccc(OC)cc3OC)nc3[nH]ncc3c2=O)cc1	68.0*	-11.8
Oc1ccc(C=Nc2ccc(Nc3ccccc3)cc2)cc1	100.0*	-3.1
Cc1nc2ccccc2c(=O)n1Cc1cccnc1	-0.2	-2.9
CC(=O)N1CCN(c2nc3c(s2)CC(C(=O)N2CCCCCC2)CC3)CC1 (stereo not drawn)	9.1	-1.3
CC(=O)N1N=C(c2ccc([N+](=O)[O-])cc2)CC1c1ccccc1 (stereo not drawn)	15.0	-4.4
O=C1/C(=C/c2ccc(O)cc2)Sc2ccccc21	19.0	1.1
O=C(Nc1cccc(-c2ccc(N3CCOCC3)nn2)c1)c1cc(-c2ccco2)on1	55.3*	41.7
CCOc1cc(-c2ccc(OC)c(OC)c2)cc(=O)c2c(C)oc(C)c12	44.0	10.2
COc1ccc([C@H]2C[C@H](O)[C@@H](n3cc(C4CC4)nn3)CN2Cc2cccs2)cc1	94.0*	1.9
COc1cc(C(=O)Nc2c3c(nn2-c2ccc(C)cc2C)CSC3)cc(OC)c1OC	-2.0	-6.8
COc1ccc(C2C3=C(CCCC3=O)Nc3nc(-c4ccc(N(C)C)cc4)nn32)cc1OC (stereo not drawn)	80.3*	1.6
CNCC(O)Cn1c2c(c3ccccc31)CCCC2 (stereo not drawn)	14.3	-11.7
CCCCOc1ccc(S(=O)(=O)NCc2ccc3c(c2)OCO3)cc1	-0.6	-18.4
Cc1ccc(N2C(=O)CSC2c2ccc([N+](=O)[O-])cc2)cc1 (stereo not drawn)	8.0	-0.5
Cc1cc(NS(=O)(=O)c2ccc(NC(=O)C(Cl)(Cl)Cl)cc2)nc(C)n1	-4.8	86.3*
Cc1ccc(C(=O)Nc2cccn3nc(C(C)C)nc23)cc1F	3.6	1.2
COc1cccc(NC(=O)Cn2c(=O)n(-c3cccc(C(F)(F)F)c3)c(=O)c3sccc32)c1	11.0	5.4
CCc1ccc(NC(=O)c2ccc(F)c(S(=O)(=O)NC3CCCC3)c2)cc1	4.0	-3.6
SMILES	mHTT-CaM PPI inh	Pf apPOL inh
O=C1CC(c2ccccc2)CC2=C1C(c1ccccc1C(F)(F)F)Nc1ccccc1N2 (stereo not drawn)	19.0	-4.1
CCN(CC)S(=O)(=O)c1ccc(NC(=O)C(F)(F)F)cc1	-4.0	-0.2
CCN(CC)c1ccc(NC(=O)c2cnccn2)cc1	59.6*	1.6
Cc1ccc(S(=O)(=O)N=C2C=C(C(C)C)C(=O)C(C(C)C)=C2)cc1	-4.0	0.7
O=c1cc(COc2ccc(Cl)cc2)nc2sccn12	-5.6	-4.8
N#Cc1c(NC(=O)CCc2ccccc2)sc2c1CCCC2	14.3	1.4
CCN(CC)C(=O)Oc1ccc(C(=O)c2ccccc2)cc1	-21.2	-8.8
O=C(NCc1cccnc1)c1cc2n(n1)C(C(F)(F)F)CC(c1ccc3c(c1)OCO3)N2 (stereo not drawn)	8.0	-4.8
COc1ccccc1N1CCN(C(C)C(=O)Nc2ccc(F)cc2)CC1 (stereo not drawn)	7.7	-3.4
CN(Cc1ccccc1F)c1cc2c(c3c1ccn3C)C1CCC2C1 (stereo not drawn)	56.4*	-0.2
Oc1c(C(Nc2cccc(C(F)(F)F)c2)c2ccccn2)ccc2cccnc12 (stereo not drawn)	99.1*	-113.9
COc1ccc(NC(=O)c2nc(C(C)C)oc2C)cc1Cl	-14.2	9.4
O=C1CSC(c2ccc3c(c2)OCO3)N1c1ccc(Oc2ccccc2)cc1 (stereo not drawn)	100.0*	-1.4
Cn1c(=O)c(C(=O)NCc2ccc(Cl)cc2)nc2cccnc21	5.3	-1.3
Cc1ccc(N2COc3cc4c(cc3C2)OCO4)cc1C	18.0	-1.1
CCn1ncc(NS(=O)(=O)c2cnn(C)c2)c1C(=O)Nc1cnn(C)c1C	-0.1	/
O=C(NCCN1CCCCC1)C1Cc2cc(C(F)(F)F)ccc2N2CCOCC12 (stereo not drawn)	30.8	-4.0
COc1ccccc1Nc1ncc2c(n1)CCN(CCc1ccccc1)C2	31.2	-3.7
